Molecules are shown by their SMILES. Where “and” joins values, the source holds several entries; their conditions need not be identical. Identical values can stand only once. Results filed as inconclusive are left out. Where a call stands in place of a potency, no number is given. Some compounds were tested as several samples or in several runs, with calls that do not always agree. Calls of active or inactive are those of the source. The call rests on the fitted dose curve; in most records, active means well fitted cell-killing curve with a large enough effect in the repeat runs; inconclusive means weak or mixed curves, or effect the other way; inactive means flat fitted curve, though single readings scatter.

This assay is described as follows: Nuclear factor erythroid 2-related factor 2/antioxidant responsive element (Nrf2/ARE) small molecule agonists: qHTS cell viability counter screen in human keratinocytes (AID 1919968). Further: nearly all actives have a fitted effect of over 55% in size. In a few lines: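 Parallel cytotoxicity read: KeratinoSens HaCaT cells, compound treatment 23 h, viability by CellTiter-Fluor fluorescence 1 h post-reagent.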
(In general: In qHTS, concentration-response curves come from the screen itself.)
Potency means the concentration at half of the fitted maximal effect.

As to `C[C@]12CCC(=O)C=C1CC[C@@H]1[C@@H]2CC[C@@]2(C)[C@H]1CC[C@]2(C)O`, the Potency entry was “inactive”. Then `[Cd+2].[Cl-].[Cl-]`, with 27.5 µM (active) and 43.3 µM (active); and `OC[C@@H](O)[C@H]1O[C@@H]2O[C@H](C(Cl)(Cl)Cl)O[C@@H]2[C@H]1O`, with “inactive”. On to `N#Cc1ccccn1`, for which the Potency entry is “inactive”.

Consider `COC(=O)NS(=O)(=O)c1ccc(N)cc1`, for which the Potency entry was “inactive”. Then `CCCCCc1cc(O)cc(O)c1`, with “inactive”; and `CCCCCCOC(=O)c1ccccc1C(=O)OCCCCCC`, with “inactive”; and `CCn1cc[n+](C)c1C`, with “inactive”. For `[O-][Cl+2]([O-])O`, the Potency entry is “inactive”. For the compound `CN(C)c1ccc(N=O)cc1`, the Potency was 27.4 µM (active) and 54.5 µM (active). On to `COc1ccccc1OC`, for which the Potency entry was “inactive”.

Consider `CC(C)N(C(=O)CCl)c1ccccc1`, for which the Potency was 54.5 µM (active). As for `CC(C)(O)C(Cl)(Cl)Cl`, the Potency entry is “inactive”. Then `S=c1[nH]c2ccccc2[nH]1`, with “inactive”. Then `N#CC(c1ccccc1)c1ccccc1`, with “inactive”; and `CCOP(=O)(O)OCC` (tested in a mixture with another compound), with “inactive and 24.1 µM (active)”; and `CC(C)OC(=O)Nc1cccc(Cl)c1`, with “inactive”. On to `COc1cc(N)c(Cl)cc1C(=O)NC1CN2CCC1CC2` (stereo not drawn), for which the Potency entry is “inactive”. With `CN(C)C(=S)S`, the Potency was 9.89 µM (active) and 607 nM (active) and 27.3 µM (active). As for `CCN(CC)CCO`, the Potency result is “inactive”. With `CCCCCCCCCC(CC)c1ccc(S(=O)(=O)O)cc1` (stereo not drawn), the Potency entry was “inactive and 26.6 µM (active)”. Then `C=CCO`, with “inactive”. Then `N#Cc1cccc(C#N)c1`, with “inactive”.

Take `Cc1cccc(C)c1N`: the Potency result was “inactive”.

Consider `CN1C(=O)CN=C(c2ccccc2)c2cc(Cl)ccc21`, for which the Potency result was “inactive”.

Take `CCCCCCCCCCCCOS(=O)(=O)O`: the Potency result is “inactive”.

Take `O=[N+]([O-])/C=C/c1ccccc1`: the Potency is 17.5 µM (active) and 27.3 µM (active).

`COC(=O)c1cncn1C(C)c1ccccc1` (stereo not drawn): the Potency result was “inactive”. Take `CCC(C)n1c(=O)[nH]c(C)c(Br)c1=O` (stereo not drawn): the Potency result is “inactive”. Regarding `COP(=O)(OC)OC`, the Potency result was “inactive”.

`C1CC2OC2CC1C1CO1` (stereo not drawn): the Potency result is “inactive”. Then `NC(=O)CN1CCCC1=O`, with “inactive”; and `[Cl-].[Cl-].[Cl-].[Fe+3]`, with “inactive”; and `O=S(=O)(O)O`, with “inactive”. With `CC(=O)O`, the Potency result was “inactive”. Regarding `CCN(CC)C(=O)/C(Cl)=C(\C)OP(=O)(OC)OC`, the Potency entry is “inactive”. Then `Cc1cc(Cl)ccc1OC(C)C(=O)O` (stereo not drawn), with “inactive”. Then `CCCCC(CC)COC(=O)Cl` (stereo not drawn), with “inactive”; and `COc1ccc(C(O)(c2cncnc2)C2CC2)cc1` (stereo not drawn), with “inactive”; and `Cc1ccc2c(c1N)C(=O)c1ccccc1C2=O`, with “inactive”. For `C[C@@H]1O[C@@H](O[C@H]2C[C@@H](O)[C@]3(CO)[C@H]4[C@H](O)C[C@]5(C)[C@@H](C6=CC(=O)OC6)CC[C@]5(O)[C@@H]4CC[C@]3(O)C2)[C@H](O)[C@H](O)[C@H]1O`, the Potency is 730 nM (active) and 1.06 µM (active).

Regarding `[Cl-].[Cl-].[Hg+2]`, the Potency is 7.66 µM (active) and 3.06 µM (active). Consider `C=CC(=O)OCC(CC)(COC(=O)C=C)COC(=O)C=C`, for which the Potency was 6.28 µM (active) and 12.2 µM (active). On to `CON(C)C(=O)Nc1ccc(Cl)c(Cl)c1`, for which the Potency entry was “inactive”. Then `COC(=O)C(Cl)C(=O)OC`, with “inactive”; and `COC(=O)Nc1nc2ccccc2[nH]1`, with “inactive”; and `CCCCCCCCn1sccc1=O`, with 1.22 µM (active) and 1.43 µM (active). `O=C(O)c1ccccc1O`: the Potency entry is “inactive”.

For the origin of these results see PubChem BioAssay (Tox21).
